# Out of some 310,000 compounds screened, about 14,000 (4.5%) showed an effect of 50% or more. Effects have a minus sign here. The entries come from a sample that favours strong results as a whole.
# Biological target: human ether-à-go-go-related gene (hERG) potassium channel (human, UniProt Q12809)
# Assay: primary screen, population patch clamp on CHO cells stably expressing hERG; higher = less effect of the substance
# 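Also: peak tail current of the secondary pulse compared with the same well before compound.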
# human ether-à-go-go-related gene (hERG) potassium channel, sequence (Q12809 whole entry, looked up): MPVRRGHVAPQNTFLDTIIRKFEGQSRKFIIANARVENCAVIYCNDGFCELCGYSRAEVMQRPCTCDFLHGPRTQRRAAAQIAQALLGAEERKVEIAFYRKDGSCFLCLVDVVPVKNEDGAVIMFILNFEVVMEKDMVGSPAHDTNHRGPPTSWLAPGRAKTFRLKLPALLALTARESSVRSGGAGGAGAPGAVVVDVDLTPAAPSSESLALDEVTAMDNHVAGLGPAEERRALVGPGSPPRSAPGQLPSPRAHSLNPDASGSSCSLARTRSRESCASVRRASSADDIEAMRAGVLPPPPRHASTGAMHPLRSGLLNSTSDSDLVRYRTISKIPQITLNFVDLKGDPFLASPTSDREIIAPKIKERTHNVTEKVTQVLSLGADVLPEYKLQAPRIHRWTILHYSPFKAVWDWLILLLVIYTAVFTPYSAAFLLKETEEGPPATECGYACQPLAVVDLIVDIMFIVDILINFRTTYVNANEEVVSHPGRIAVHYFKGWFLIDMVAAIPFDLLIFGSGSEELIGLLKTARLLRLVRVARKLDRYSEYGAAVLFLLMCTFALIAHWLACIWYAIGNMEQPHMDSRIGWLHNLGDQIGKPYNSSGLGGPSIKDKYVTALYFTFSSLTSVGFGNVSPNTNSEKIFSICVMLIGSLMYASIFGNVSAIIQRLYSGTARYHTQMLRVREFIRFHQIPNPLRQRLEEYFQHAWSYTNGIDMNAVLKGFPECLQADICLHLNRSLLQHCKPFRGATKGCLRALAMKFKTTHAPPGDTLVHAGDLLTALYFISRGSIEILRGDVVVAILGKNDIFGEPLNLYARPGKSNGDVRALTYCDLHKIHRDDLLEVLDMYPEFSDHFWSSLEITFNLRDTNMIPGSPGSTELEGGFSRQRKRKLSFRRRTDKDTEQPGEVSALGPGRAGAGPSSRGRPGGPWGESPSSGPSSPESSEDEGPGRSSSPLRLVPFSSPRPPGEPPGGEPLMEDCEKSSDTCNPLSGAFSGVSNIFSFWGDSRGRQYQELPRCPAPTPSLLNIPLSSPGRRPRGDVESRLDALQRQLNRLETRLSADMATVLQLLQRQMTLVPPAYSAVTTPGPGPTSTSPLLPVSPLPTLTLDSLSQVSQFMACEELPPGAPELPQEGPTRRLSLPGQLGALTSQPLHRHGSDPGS
row,Structure (SMILES),"hERG current change (%, negative = inhibition) at 10uM"
1,Cc1ccc(C)c2c1cc(C)c1nnc(SCC(=O)Nc3nc4c(s3)CCCC4)n12,1.01%
2,O=C(COc1ccc(Br)cc1)N(Cc1ccco1)C1CCS(=O)(=O)C1 (stereo not drawn),-50.6%
3,CC(=O)N(CN1C(=O)CCC1=O)c1cccc(Cl)c1,-17%
4,COc1cc2c(cc1NC(=O)CCC(=O)O)oc1ccccc12,18.5%
5,O=c1c2ccccc2nc(/C=C/c2ccc(Br)cc2)n1CCCO,0.999%
6,O=C(Nc1cc(Cl)cc(Cl)c1)C1CCC(=O)N1Cc1ccccc1Cl (stereo not drawn),8.65%
7,O=C(Nc1cccnc1)c1cc(F)c(F)cc1Cl,19.7%
8,Cc1cc(Cl)c(OCCOCCN2CCN(C)CC2)c(Br)c1.O=C(O)C(=O)O,-9.48%
9,C=CCn1c(SCc2ccc(C(=O)OC)cc2)nnc1-c1sc(N)nc1C,-8.5%
10,COc1cc(CNc2ccccc2)c([N+](=O)[O-])cc1OC.O=C(O)C(=O)O,-3.72%
11,Cc1cc(C)nc(/N=C(\N)Nc2ccc(S(=O)(=O)Nc3nccc(C)n3)cc2)n1,19.8%
12,COc1ccc(CCC(=O)N2CCN(S(=O)(=O)c3cccc(Cl)c3)CC2)cc1,-34.8%
13,NC(=S)N/N=C1\CC(n2nnn(-c3cccc(Cl)c3)c2=S)C2COC1O2 (stereo not drawn),-26.8%
14,Cc1c(CC(=O)N2CCN(C(=O)C3COc4ccccc4O3)CC2)c(=O)oc2cc(O)ccc12 (stereo not drawn),-44.7%
15,Cc1ccc(OCCN2CCN(c3nc(NCc4ccco4)c4ccccc4n3)CC2)cc1,-62.6%
16,Br.CCCn1c(=N)n(CC(=O)c2ccc(OCC(=O)OC)cc2)c2ccccc21,-52.7%
17,CCOc1ccc(C(=O)C(C)OC(=O)Cn2c(C)csc2=O)cc1 (stereo not drawn),-60.1%
18,O=C(CSc1nc2ccccc2c(=O)n1CCC(=O)N1CCN(c2ccccc2)CC1)NCC1CCCO1 (stereo not drawn),-45.6%
19,Cc1ccc(CC(=O)N2CCN(C(=O)c3ccco3)CC2)cc1,-7.76%
20,O=C(O)C(=O)O.c1ccc(-c2ccccc2OCCCN2CCCCCC2)cc1,-80.1%
21,COc1ccc(CCC(=O)OCC(=O)Nc2sccc2C(N)=O)cc1,-5.4%
22,CCCC(=O)Nc1ccc(-c2cn3cccnc3n2)cc1,3.08%
23,O=C(COc1ccccc1)Nc1cc2c3c(c1)CC(=O)N3CCC2,-36%

row,Structure (SMILES),"hERG current change (%, negative = inhibition) at 10uM"
1,Nc1nc(CSc2ncccn2)nc(Nc2ccccc2)n1,1.55%
2,COc1ccc(CCn2c(C3CCCCC3)nc3c(c(=O)c4ccccc4n3C)c2=O)cc1OC,-8.08%
3,O=C(C1CCCN(Cc2ccccc2[N+](=O)[O-])C1)N1CCCC1.O=C(O)C(=O)O (stereo not drawn),11.4%
4,Cc1ccc(OCCNC(=O)/C=C/c2ccccc2)cc1C,-8.32%
5,Cc1cccc(C(=O)NCC(c2ccco2)N2CCc3ccccc32)c1 (stereo not drawn),-25.6%
6,COc1ccc(CN2CCN(C(C)C(=O)NC(C)c3ccc(F)cc3)CC2)cc1F (stereo not drawn),-62%
7,Cc1cccc(N2CCN(S(=O)(=O)c3c(C)[nH]c(C)c3C(=O)N3CCCC3)CC2C)c1 (stereo not drawn),-19.2%
8,Cc1c(Cl)cccc1N=C1SCCN1C(=O)CN1C(=O)NC2(CCCC2)C1=O,-16.5%
9,COc1ccc(C2/C=C\CN(S(=O)(=O)/C=C/c3ccccc3)[C@H](Cc3ccccc3)C(=O)N2Cc2ccc(F)cc2)cc1 (stereo partly drawn),8.05%
10,c1cncc(-c2nc(NCc3ccco3)c3ccccc3n2)c1,-5.1%
11,Cc1ccc(N(Cc2cc(=O)[nH]c3ccccc23)C(=O)c2ccco2)cc1,-34.4%
12,CC1CCN(c2nc(NCc3ccco3)nc(N)c2[N+](=O)[O-])CC1,-11.9%
13,COc1ccc(N2CCN(C(=O)COC(=O)CCOc3ccc(C)cc3)CC2)cc1,9.09%
14,CC1(C)C2CCC13CS(=O)(=O)N[C@@H]3C2 (stereo partly drawn),20.5%
15,NC(N)=Nc1nc(-c2ccccc2)c2cc(F)ccc2n1,-66.2%
16,C=CCc1ccc(OCCCCNC2CCCC2)c(OC)c1.O=C(O)C(=O)O,-39.9%
17,COc1cc(/C=C/C(=O)Nc2ccc(C)cc2)cc(OC)c1OC,-2.49%
18,CC(C)(CNC(=O)c1cc(Cl)c(O)c(Cl)c1)N1CCCCC1,4.69%
19,O=C(Nc1cnn(Cc2ccc(F)cc2)c1)c1cnccn1,-3.09%
20,O=C(COC(=O)Cc1ccsc1)NCc1ccccc1,19.6%
21,COC(=O)CCN1CCC(c2cc(-c3cccc(C(F)(F)F)c3)n[nH]2)CC1,-72.2%
22,Cc1ccc(C(=O)/C=C/Nc2ccccn2)cc1,-1.05%
